According to ChEMBL document CHEMBL2218924, “A broad activity screen in support of a chemogenomic map for kinase signalling research and drug discovery” (Biochem J, 2013):

How the values were obtained:
[1] = target: Casein kinase II subunit alpha' (Homo sapiens) (UniProt P19784); settings: at 10 µM
[2] = target: Dual specificity protein kinase CLK2 (Homo sapiens) (UniProt P49760); settings: at 1 µM
[3] = target: Dual specificity protein kinase CLK2 (Homo sapiens) (UniProt P49760); settings: at 10 µM
[4] = target: Calcium/calmodulin-dependent protein kinase type 1 (Homo sapiens) (UniProt Q14012); settings: at 10 µM
Calcium/calmodulin-dependent protein kinase type 1 (Homo sapiens), sequence (Q14012 whole entry, looked up): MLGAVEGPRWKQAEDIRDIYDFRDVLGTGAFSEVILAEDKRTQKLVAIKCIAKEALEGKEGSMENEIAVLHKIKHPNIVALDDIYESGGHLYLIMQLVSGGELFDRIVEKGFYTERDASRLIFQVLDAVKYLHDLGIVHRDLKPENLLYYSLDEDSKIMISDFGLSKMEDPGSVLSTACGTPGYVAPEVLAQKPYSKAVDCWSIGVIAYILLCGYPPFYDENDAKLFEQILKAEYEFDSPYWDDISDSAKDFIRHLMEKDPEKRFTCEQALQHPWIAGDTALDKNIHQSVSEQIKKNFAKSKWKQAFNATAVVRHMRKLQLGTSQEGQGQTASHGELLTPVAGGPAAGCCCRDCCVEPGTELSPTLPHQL

[5] = target: Calcium/calmodulin-dependent protein kinase type II subunit gamma (Homo sapiens) (UniProt Q13555); settings: at 1 µM
Calcium/calmodulin-dependent protein kinase type II subunit gamma (Homo sapiens), sequence (Q13555 whole entry): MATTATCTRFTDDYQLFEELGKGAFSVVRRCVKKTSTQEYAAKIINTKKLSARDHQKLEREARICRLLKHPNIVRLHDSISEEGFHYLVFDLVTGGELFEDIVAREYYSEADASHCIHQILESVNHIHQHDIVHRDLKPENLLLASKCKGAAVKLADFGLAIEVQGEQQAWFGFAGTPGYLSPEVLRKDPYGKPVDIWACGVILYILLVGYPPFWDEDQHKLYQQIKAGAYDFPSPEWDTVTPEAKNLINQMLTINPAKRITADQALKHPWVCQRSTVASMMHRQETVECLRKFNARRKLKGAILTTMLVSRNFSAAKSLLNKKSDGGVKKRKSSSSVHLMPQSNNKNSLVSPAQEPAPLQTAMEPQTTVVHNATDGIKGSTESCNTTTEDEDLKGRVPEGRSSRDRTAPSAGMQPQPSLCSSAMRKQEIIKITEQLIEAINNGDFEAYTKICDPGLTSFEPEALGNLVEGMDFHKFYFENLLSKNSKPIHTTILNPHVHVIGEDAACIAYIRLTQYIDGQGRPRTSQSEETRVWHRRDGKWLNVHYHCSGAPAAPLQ

[6] = target: Calcium/calmodulin-dependent protein kinase type II subunit gamma (Homo sapiens) (UniProt Q13555); settings: at 10 µM
[7] = target: Calcium/calmodulin-dependent protein kinase type II subunit delta (Homo sapiens) (UniProt Q13557); settings: at 1 µM
Calcium/calmodulin-dependent protein kinase type II subunit delta (Homo sapiens), sequence (Q13557 whole entry): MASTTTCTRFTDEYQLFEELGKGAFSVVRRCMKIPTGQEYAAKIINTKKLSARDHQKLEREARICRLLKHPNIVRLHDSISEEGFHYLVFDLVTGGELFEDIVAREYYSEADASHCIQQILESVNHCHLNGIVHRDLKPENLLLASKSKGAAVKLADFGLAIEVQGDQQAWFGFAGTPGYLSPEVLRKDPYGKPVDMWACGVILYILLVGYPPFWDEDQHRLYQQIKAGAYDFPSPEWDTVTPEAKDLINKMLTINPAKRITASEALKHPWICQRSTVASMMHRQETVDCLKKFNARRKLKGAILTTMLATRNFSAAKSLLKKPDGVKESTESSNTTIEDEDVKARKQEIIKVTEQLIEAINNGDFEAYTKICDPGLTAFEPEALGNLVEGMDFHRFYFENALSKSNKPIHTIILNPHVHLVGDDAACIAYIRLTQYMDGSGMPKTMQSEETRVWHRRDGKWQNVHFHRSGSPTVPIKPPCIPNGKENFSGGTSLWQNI

[8] = target: Calcium/calmodulin-dependent protein kinase type II subunit delta (Homo sapiens) (UniProt Q13557); settings: at 10 µM
[9] = target: T1, Casein kinase II (Homo sapiens) (UniProt P67870+P68400+P19784); settings: at 1 µM
T1 sequence (P19784 whole entry, looked up): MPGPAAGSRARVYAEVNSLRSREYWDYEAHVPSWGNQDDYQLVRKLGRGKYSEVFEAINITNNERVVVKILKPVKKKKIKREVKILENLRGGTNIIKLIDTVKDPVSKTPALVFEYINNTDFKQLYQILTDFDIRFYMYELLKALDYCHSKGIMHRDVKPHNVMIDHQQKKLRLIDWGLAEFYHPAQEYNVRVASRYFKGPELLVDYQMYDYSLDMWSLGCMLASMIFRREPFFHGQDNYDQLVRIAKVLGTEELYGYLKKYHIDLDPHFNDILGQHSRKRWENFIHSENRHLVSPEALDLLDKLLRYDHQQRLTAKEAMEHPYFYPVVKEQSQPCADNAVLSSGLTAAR
T1 sequence (P67870 whole entry, looked up): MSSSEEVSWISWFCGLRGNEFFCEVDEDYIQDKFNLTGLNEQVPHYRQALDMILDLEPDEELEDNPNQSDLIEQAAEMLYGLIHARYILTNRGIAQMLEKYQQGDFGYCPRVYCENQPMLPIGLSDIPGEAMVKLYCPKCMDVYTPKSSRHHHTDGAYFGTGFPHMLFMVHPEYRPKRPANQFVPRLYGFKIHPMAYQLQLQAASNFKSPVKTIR
T1 sequence (P68400 whole entry, looked up): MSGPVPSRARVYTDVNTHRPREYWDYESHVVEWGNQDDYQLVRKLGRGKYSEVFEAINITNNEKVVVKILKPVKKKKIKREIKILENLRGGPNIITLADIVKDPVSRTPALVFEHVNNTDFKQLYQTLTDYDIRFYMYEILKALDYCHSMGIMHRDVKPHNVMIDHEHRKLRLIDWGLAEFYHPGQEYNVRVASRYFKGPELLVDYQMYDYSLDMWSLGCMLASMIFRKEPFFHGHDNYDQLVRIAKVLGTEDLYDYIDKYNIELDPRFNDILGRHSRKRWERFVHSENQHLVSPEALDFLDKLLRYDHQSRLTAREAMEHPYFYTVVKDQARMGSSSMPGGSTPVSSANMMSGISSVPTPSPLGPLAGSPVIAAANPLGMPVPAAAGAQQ

[10] = target: T1, Casein kinase II (Homo sapiens); settings: at 10 µM
[11] = target: Casein kinase II subunit alpha' (Homo sapiens) (UniProt P19784); settings: at 1 µM
[12] = target: Dual specificity protein kinase CLK3 (Homo sapiens) (UniProt P49761); settings: at 1 µM
Dual specificity protein kinase CLK3 (Homo sapiens), sequence (P49761 whole entry, looked up): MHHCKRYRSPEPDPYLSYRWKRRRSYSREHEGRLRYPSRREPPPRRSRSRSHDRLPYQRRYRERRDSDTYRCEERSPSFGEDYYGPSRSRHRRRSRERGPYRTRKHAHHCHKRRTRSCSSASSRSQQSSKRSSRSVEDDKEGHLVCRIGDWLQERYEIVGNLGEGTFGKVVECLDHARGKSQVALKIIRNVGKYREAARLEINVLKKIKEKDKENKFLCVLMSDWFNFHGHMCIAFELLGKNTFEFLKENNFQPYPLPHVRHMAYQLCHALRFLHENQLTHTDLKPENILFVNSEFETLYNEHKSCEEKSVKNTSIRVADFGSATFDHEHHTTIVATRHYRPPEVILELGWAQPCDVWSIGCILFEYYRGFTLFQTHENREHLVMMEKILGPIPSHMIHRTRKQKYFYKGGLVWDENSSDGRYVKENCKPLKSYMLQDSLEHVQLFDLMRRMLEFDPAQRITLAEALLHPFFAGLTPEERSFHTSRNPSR

[13] = target: Dual specificity protein kinase CLK3 (Homo sapiens) (UniProt P49761); settings: at 10 µM
[14] = target: Tyrosine-protein kinase CSK (Homo sapiens) (UniProt P41240); settings: at 1 µM
Tyrosine-protein kinase CSK (Homo sapiens), sequence (P41240 2-450 limits assumed): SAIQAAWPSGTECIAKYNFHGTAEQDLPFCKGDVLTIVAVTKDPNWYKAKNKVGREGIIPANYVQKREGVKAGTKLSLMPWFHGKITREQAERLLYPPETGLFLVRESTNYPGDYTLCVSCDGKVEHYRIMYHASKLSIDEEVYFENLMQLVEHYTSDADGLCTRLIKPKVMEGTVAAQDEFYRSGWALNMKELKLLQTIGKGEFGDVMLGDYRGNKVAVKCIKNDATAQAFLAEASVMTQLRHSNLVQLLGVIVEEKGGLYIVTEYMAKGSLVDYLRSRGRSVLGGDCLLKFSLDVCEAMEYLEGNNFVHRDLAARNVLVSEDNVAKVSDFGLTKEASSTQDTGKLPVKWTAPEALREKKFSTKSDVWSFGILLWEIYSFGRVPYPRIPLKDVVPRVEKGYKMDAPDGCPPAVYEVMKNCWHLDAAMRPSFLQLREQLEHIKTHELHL

[15] = target: Tyrosine-protein kinase CSK (Homo sapiens) (UniProt P41240); settings: at 10 µM
[16] = target: Calcium/calmodulin-dependent protein kinase type II subunit beta (Homo sapiens) (UniProt Q13554); settings: at 1 µM
Calcium/calmodulin-dependent protein kinase type II subunit beta (Homo sapiens), sequence (Q13554 whole entry): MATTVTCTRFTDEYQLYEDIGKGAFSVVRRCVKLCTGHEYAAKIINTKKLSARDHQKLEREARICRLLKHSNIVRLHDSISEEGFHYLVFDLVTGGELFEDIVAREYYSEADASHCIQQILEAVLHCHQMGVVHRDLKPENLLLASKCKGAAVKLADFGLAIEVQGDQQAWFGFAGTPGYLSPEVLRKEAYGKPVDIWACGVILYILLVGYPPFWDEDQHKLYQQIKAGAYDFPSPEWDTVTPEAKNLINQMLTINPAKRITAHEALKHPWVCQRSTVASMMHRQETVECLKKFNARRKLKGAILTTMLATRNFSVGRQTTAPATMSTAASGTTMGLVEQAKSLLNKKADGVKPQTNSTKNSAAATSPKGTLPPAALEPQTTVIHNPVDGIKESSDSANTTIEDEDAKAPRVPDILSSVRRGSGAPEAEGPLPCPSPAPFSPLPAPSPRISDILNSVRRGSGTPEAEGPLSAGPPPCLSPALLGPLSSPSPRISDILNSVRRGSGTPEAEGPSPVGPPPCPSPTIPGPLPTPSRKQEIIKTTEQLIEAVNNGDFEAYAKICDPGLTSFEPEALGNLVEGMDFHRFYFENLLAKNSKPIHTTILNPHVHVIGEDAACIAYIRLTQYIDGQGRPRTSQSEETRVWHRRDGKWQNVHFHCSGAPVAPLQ

[17] = target: Calcium/calmodulin-dependent protein kinase type II subunit beta (Homo sapiens) (UniProt Q13554); settings: at 10 µM
[18] = target: T2, Calcium/calmodulin-dependent protein kinase type IV (Homo sapiens) (UniProt Q16566); settings: at 10 µM
T2 sequence (whole entry): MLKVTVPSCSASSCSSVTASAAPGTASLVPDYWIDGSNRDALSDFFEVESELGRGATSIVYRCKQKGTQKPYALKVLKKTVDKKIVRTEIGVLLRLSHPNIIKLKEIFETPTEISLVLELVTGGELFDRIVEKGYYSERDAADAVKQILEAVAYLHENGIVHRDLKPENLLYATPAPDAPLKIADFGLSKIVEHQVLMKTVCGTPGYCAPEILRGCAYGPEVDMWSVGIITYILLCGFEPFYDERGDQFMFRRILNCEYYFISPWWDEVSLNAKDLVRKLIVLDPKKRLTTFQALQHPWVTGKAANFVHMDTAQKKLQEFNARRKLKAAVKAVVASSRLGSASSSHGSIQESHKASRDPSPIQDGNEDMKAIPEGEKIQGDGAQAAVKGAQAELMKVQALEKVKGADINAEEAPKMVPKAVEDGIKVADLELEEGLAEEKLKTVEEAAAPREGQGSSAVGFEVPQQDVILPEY

[19] = target: Calcium/calmodulin-dependent protein kinase type 1 (Homo sapiens) (UniProt Q14012); settings: at 1 µM
[20] = target: T2, Calcium/calmodulin-dependent protein kinase type IV (Homo sapiens); settings: at 1 µM

Dual specificity protein kinase CLK2 (Homo sapiens), sequence (P49760 whole entry, looked up): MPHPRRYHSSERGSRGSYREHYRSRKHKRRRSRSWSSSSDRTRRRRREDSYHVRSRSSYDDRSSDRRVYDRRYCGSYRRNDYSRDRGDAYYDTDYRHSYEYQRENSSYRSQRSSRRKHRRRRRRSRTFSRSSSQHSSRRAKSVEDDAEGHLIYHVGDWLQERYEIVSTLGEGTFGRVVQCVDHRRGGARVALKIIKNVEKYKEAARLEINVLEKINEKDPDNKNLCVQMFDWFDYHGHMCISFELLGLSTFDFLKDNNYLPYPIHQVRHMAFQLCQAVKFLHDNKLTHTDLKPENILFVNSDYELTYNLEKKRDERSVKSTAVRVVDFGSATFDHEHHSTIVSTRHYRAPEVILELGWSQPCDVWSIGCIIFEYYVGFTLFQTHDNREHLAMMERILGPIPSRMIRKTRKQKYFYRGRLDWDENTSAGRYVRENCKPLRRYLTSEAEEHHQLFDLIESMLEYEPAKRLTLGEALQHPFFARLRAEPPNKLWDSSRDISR
Casein kinase II subunit alpha' (Homo sapiens), sequence (P19784 whole entry, looked up): as the sequence (P19784 whole entry, looked up) above

Structure (SMILES)	residual activity [1] [%]	residual activity [2] [%]	residual activity [3] [%]	residual activity [4] [%]	residual activity [5] [%]	residual activity [6] [%]	residual activity [7] [%]	residual activity [8] [%]	residual activity [9] [%]	residual activity [10] [%]	residual activity [11] [%]	residual activity [12] [%]	residual activity [13] [%]	residual activity [14] [%]	residual activity [15] [%]	residual activity [16] [%]	residual activity [17] [%]	residual activity [18] [%]	residual activity [19] [%]	residual activity [20] [%]
COc1ccc2c(c1)/C(=C/c1cnc[nH]1)C(=O)N2	32	50	10	77	49	10	42	8												
c1cc(-c2cnn3cc(-c4ccc(OCCN5CCCCC5)cc4)cnc23)ccn1	1	26	3	61	39	7	40	6	82	27	26	62	23	100	64	48	8	87		
CC(C)(C)c1cc(C=C(C#N)C#N)cc(Br)c1O	113	99	103	105	102	55	104	46	113	114	121	100	108	103	105			83	121	115
CN[C@@H]1C[C@H]2O[C@@](C)([C@@H]1OC)n1c3ccccc3c3c4c(c5c6ccccc6n2c5c31)C(=O)NC4	85								81	85	83						0			
O=C1Nc2ccc3ncsc3c2/C1=C/c1c[nH]cn1	-1	8	3	22	21	-1	18	4	30	1	12	38	3	104	96	13	3	24	72	80
COc1ccc2c(c[n+](C)c3c4cc5c(cc4ccc23)OCO5)c1OC		120	93	86		70		85	92	110	126	74	80		95	80	55	69		
COc1cc2ncnc(Nc3ccc(OCc4ccccc4)cc3)c2cc1OC	99	117	93	57	109	93	100	83	92	116	121	82	87	84	62	106	95	91	92	92
O=C1NC(=O)c2c1c1c3ccccc3n3c1c1c2c2ccccc2n1C1CCC3O1	49	100	92	48	0	1	-1	5			63	95	85			32	32	100	63	90
O=[N+]([O-])/C=C/c1ccc2c(c1)OCO2	102	121	101	84	107	100	109	97	105	126	134	91		112	100	90	84	14	108	132
COc1cc(OC)c(/C=C2\C(=O)Nc3ccccc32)c(OC)c1	90			82	105	96	107	89	88	91	94	83	81		99	102	76	101	96	
CCc1nc(-c2ccc(OC)cc2)[nH]c1-c1ccncc1	100	101	74	101			110	80			121			123	102		76		108	
CCn1cnc2c(Nc3cccc(Cl)c3)nc(N[C@@H]3CCCC[C@@H]3N)nc21		10	4	27	43	10	44	10	91	57		76	30		69	93	45	17	84	77
O=C1c2ccccc2-c2nc3nnnn3nc21	77	115	107	100		105	104	103			129	83	119	123	115	105		113	107	122
N/C(=N\[N+](=O)[O-])N/N=C\c1ccc(-c2cccc([N+](=O)[O-])c2)o1				49	91	53			97	89		93	86	122	100	92	76		93	
C[S+]([O-])c1ccc(-c2nc(-c3ccc(F)cc3)c(-c3ccncc3)[nH]2)cc1 (stereo not given)	105	114	94	99	103	100	108	89	100	104	122	98	98	103	98	114	98	98	115	113
COC(=O)[C@@]1(O)C[C@H]2O[C@]1(C)n1c3ccccc3c3c4c(c5c6ccccc6n2c5c31)C(=O)NC4	90	1	4	1	1	0	0	1	93	82	108	72	33	71	18	0	-1	11	6	24
CC(C)[C@H](CO)Nc1nc(Nc2cccc(Cl)c2)c2ncn(C(C)C)c2n1		8	1	78	100	42	99	46	99	96		55	11		65	95	68	60	93	
O=c1[nH]c2ccccc2n1C1CCN(Cc2ccc(-c3nc4cc5[nH]cnc5cc4nc3-c3ccccc3)cc2)CC1	95	98	76	-5	104	16	102	2	89	101	113		76	112	89	94	6	49	103	130
